Experimental findings from PubChem BioAssay (EPA / NIEHS) are described below.

In assay [1] the target is human RAR-related Orphan Receptor gamma (RORg), RORC (gene 6097) (UniProt P51449). In words: ATG_RORg_TRANS: Attagene TRANS-FACTORIAL HepG2 Assay for human RAR-related Orphan Receptor gamma (RORg) (AID 2283011; active = hit-call score of the fitted dose curve at least 0.9, where 1 is the maximum). The method in brief: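 Reporter transcripts from a transfected RORg-GAL4 chimera in HepG2 cells were quantified 24 h after dosing by RT-PCR, 6-FAM labelling, HpaI digestion and capillary electrophoresis; increases over DMSO baseline were fitted.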
Sequence of human RAR-related Orphan Receptor gamma (RORg), RORC (gene 6097) (P51449 whole entry, looked up, the tested form may be a part): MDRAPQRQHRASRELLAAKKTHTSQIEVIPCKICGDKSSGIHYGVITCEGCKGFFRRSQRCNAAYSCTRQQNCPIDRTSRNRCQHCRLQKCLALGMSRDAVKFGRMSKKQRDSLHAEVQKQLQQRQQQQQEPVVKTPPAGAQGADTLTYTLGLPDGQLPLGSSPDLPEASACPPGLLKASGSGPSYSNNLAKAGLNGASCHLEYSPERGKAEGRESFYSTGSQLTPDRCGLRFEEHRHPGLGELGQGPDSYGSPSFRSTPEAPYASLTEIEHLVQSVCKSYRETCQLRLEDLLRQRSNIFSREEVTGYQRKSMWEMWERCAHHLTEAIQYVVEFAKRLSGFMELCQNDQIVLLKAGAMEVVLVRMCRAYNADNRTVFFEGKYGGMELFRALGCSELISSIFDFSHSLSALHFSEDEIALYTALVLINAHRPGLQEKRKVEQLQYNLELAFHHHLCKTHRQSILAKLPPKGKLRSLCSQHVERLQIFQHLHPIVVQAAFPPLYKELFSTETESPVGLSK

The target in assay [2] is Retinoic acid receptor RXR-alpha (Homo sapiens) (UniProt P19793). In words: ATG_RXRa_TRANS: Attagene TRANS-FACTORIAL HepG2 Assay for human Retinoid X Receptor alpha (RXRa) (AID 2283012; active = hit-call score of the fitted dose curve at least 0.9, where 1 is the maximum). The method in brief: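 Cells (HepG2) carried transiently transfected GAL4-responsive reporter units. Following a 24 h chemical incubation, reporter mRNA induction was read via RT-PCR fragment analysis; DMSO served as negative control and baseline.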
Sequence of Retinoic acid receptor RXR-alpha (Homo sapiens) (P19793 whole entry, looked up, the tested form may be a part): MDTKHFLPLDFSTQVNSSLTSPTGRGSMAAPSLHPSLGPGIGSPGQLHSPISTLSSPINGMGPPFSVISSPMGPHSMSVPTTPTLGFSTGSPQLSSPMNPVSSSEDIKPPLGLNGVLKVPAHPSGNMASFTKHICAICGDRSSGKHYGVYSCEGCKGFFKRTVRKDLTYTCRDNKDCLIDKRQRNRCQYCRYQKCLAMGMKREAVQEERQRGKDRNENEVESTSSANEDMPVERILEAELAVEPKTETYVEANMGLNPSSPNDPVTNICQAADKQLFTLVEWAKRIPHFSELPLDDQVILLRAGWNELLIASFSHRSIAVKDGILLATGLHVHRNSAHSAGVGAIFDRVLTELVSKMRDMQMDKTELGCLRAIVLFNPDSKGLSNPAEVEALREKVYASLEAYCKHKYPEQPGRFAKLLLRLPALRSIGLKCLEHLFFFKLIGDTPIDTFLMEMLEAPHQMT

In assay [3] the target is human Retinoid X Receptor beta (RXRb), RXRB (gene 6257) (UniProt P28702). In words: ATG_RXRb_TRANS: Attagene TRANS-FACTORIAL HepG2 Assay for human Retinoid X Receptor beta (RXRb) (AID 2283013; active = hit-call score of the fitted dose curve at least 0.9, where 1 is the maximum). The gist of the method:
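Multiplexed TRANS reporter assay in HepG2; 24 h dosing; reporter mRNA by RT-PCR/CE fluorescence; gain-of-signal relative to DMSO.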

In assay [4] the target is human Thyroid Receptor alpha (THRa1), THRA (gene 7067) (UniProt P10827). In words: ATG_THRa1_TRANS: Attagene TRANS-FACTORIAL HepG2 Assay for human Thyroid Receptor alpha (THRa1) (AID 2283014; active = hit-call score of the fitted dose curve at least 0.9, where 1 is the maximum). The gist of the method:
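Transcripts from GAL4-UAS-driven reporters, measured after 24 h compound exposure by RT-PCR plus capillary electrophoresis of 6-FAM-labeled fragments, were fitted for gain of signal relative to DMSO. Cells: transiently transfected HepG2 expressing NR-Gal4 chimeras.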

Read-out in assay [5]: E-selectin (Homo sapiens) (UniProt P16581)
In words: BSK_3C_Eselectin: BioMAP Diversity Plus: 3C Assay for Eselectin Biomarker Activity (AID 2283015). Conditions: primary human endothelial cells (HUVEC); actives raise or lower the signal. The gist of the method:
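E-selectin ELISA readout, fitted bidirectionally relative to DMSO, taken 24 h post-dosing in HUVEC cultures of the 3C system. Overt cytotoxicity tracked with sulforhodamine B staining of parallel wells.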

Read-out in assay [6]: Interleukin-1 alpha (IL1a), IL1A (gene 3552)
In words: BSK_BE3C_IL1a: BioMAP Diversity Plus: BE3C Assay for Interleukin-1 alpha (IL1a) Biomarker Activity (AID 2283016). The settings on record: primary human bronchial epithelial cells; actives raise or lower the signal. The method in brief:
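Cultures of primary human bronchial epithelial cells receive test chemical. After 24 h, IL-1a is quantified by ELISA, while parallel wells are fixed in TCA and SRB-stained for total protein. Changes in either direction are fitted relative to DMSO.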

Read-out in assay [7]: Monocyte Chemoattractant Protein-1 (MCP1), CCL2 (gene 6347)
In words: BSK_3C_MCP1: BioMAP Diversity Plus: 3C Assay for Monocyte Chemoattractant Protein-1 (MCP1) Biomarker Activity (AID 2283017). Conditions: primary human endothelial cells (HUVEC); actives raise or lower the signal. The method in brief:
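MCP-1 was measured by ELISA 24 h after dosing in primary HUVEC 3C cultures and fitted in both directions relative to DMSO; cytotoxicity was checked by SRB total-protein staining in parallel wells.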

Read-out in assay [8]: Monocyte Chemoattractant Protein-1 (MCP1), CCL2 (gene 6347)
In words: BSK_4H_MCP1: BioMAP Diversity Plus: 4H Assay for Monocyte Chemoattractant Protein-1 (MCP1) Biomarker Activity (AID 2283018). Conditions: primary human endothelial cells (HUVEC); actives raise or lower the signal. The method in brief:
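Readout: MCP-1 ELISA on compound-treated HUVEC, sampled 24 h post-dosing. Baseline and negative control DMSO; bidirectional fit. Overt toxicity checked alongside by sulforhodamine B protein staining at time of biomarker measurement.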

Read-out in assay [9]: Human Leukocyte Antigen - DR isotype (HLADR), HLA-DRA (gene 3122)
In words: BSK_3C_HLADR: BioMAP Diversity Plus: 3C Assay for Human Leukocyte Antigen - DR isotype (HLADR) Biomarker Activity (AID 2283019). Conditions: primary human endothelial cells (HUVEC); actives raise or lower the signal. The gist of the method: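 Bidirectional fitting against DMSO was applied to the HLA-DR ELISA signal from human umbilical vein endothelial cells, 24 h post-dose. Cytotoxicity came from parallel SRB total-protein staining; 3C proliferation was counted by SRB at 48 h.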

Read-out in assay [10]: Monokine induced gamma interferon (MIG), CXCL9 (gene 4283)
In words: BSK_3C_MIG: BioMAP Diversity Plus: 3C Assay for Monokine induced gamma interferon (MIG) Biomarker Activity (AID 2283021).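 As to AC50: MIG protein level measured by immunoassay in the treated endothelial cultures.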 Conditions: primary human endothelial cells (HUVEC); actives raise or lower the signal. The method in brief: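 After 24 h of treatment, human umbilical vein endothelial cultures (3C system) had their MIG biomarker level determined by ELISA, with DMSO serving as negative control.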

Assay [11] is described as follows: BSK_3C_SRB: Viability Assessment in the BioMAP Diversity Plus: 3C Assay (AID 2283023).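 Also: fitted both ways against DMSO so a hit may be signal rise or drop.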 Conditions: primary human endothelial cells (HUVEC). The gist of the method:
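Cytotoxicity readout in parallel HUVEC 3C cultures: after 24 h compound exposure, cells fixed with 10% TCA, stained with 0.1% SRB and read at 560 nm. Gain or loss relative to DMSO fitted.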

Read-out in assay [12]: Matrix Metallopeptidase 1 (MMP1), MMP1 (gene 4312)
In words: BSK_BE3C_MMP1: BioMAP Diversity Plus: BE3C Assay for Matrix Metallopeptidase 1 (MMP1) Biomarker Activity (AID 2283024). Conditions: primary human bronchial epithelial cells; actives raise or lower the signal. The gist of the method: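 Dose cells, wait 24 h, run MMP1 ELISA; cells are human bronchial epithelial primaries. Both increases and decreases relative to DMSO counted.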

A short description of assay [13]: BSK_3C_Vis: BioMAP Diversity Plus: 3C Assay for Morphology Visualization (AID 2283025).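 Also: fitted both ways so gain or loss versus DMSO counts.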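 As to AC50: light microscopy image of cell morphology used as background control.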 The settings on record: primary human endothelial cells (HUVEC). The gist of the method: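 Endothelial cells from human umbilical vein were treated with test chemicals for 24 h and inspected by light microscopy for changes in cell conformation.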
Read-out in assay [14]: Pselectin, SELP (gene 6403)
In words: BSK_4H_Pselectin: BioMAP Diversity Plus: 4H Assay for Pselectin Biomarker Activity (AID 2283026). Conditions: primary human endothelial cells (HUVEC); actives raise or lower the signal. The method in brief: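 Human vascular endothelium from umbilical vein; P-selectin measured by ELISA at 24 h post-dose, with cytotoxicity checked by sulforhodamine B total-protein staining in parallel cultures (0.1% SRB after 10% TCA fixation, read at 560 nm).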

The nature of assay [15]: BSK_4H_SRB: Viability Assessment in the BioMAP Diversity Plus: 4H Assay (AID 2283027).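 Also: cells exposed to compound for 24 h before staining.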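 As to AC50: curves fitted both ways versus DMSO so AC50 may be loss or gain.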 The settings on record: primary human endothelial cells (HUVEC). The method in brief: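 Human umbilical vein endothelial cells, 24 h after chemical dosing; total protein measured by 0.1% sulforhodamine B staining after 10% TCA fixation, read at 560 nm. Bidirectional fitting against DMSO.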

Read-out in assay [16]: Thrombomodulin, THBD (gene 7056)
In words: BSK_3C_Thrombomodulin: BioMAP Diversity Plus: 3C Assay for Thrombomodulin Biomarker Activity (AID 2283029). Conditions: primary human endothelial cells (HUVEC); actives raise or lower the signal. The method in brief: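 Thrombomodulin ELISA, human primary HUVEC, 24 h post-dose; data fitted in both directions relative to DMSO.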

Read-out in assay [17]: Urokinase-type plasminogen activator receptor (uPAR), PLAUR (gene 5329)
In words: BSK_4H_uPAR: BioMAP Diversity Plus: 4H Assay for Urokinase-type plasminogen activator receptor (uPAR) Biomarker Activity (AID 2283030). The settings on record: primary human endothelial cells (HUVEC); actives raise or lower the signal. The gist of the method:
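uPAR level read by ELISA on HUVEC cultures (BioMAP 4H) 24 h post-dosing, analyzed for gain or loss relative to DMSO. Parallel SRB staining assessed overt cytotoxicity.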

Assay [18] concerns the target human Vitamin D Receptor (VDR), VDR (gene 7421) (UniProt P11473). In words: ATG_VDR_TRANS: Attagene TRANS-FACTORIAL HepG2 Assay for human Vitamin D Receptor (VDR) (AID 2283022; active = hit-call score of the fitted dose curve at least 0.9, where 1 is the maximum). The gist of the method:
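Transactivation by an exogenous VDR-Gal4 chimera in transiently transfected HepG2 cells was measured as reporter transcript level 24 hours after chemical treatment. RT-PCR products were analysed by capillary electrophoresis and fitted in the positive direction relative to DMSO.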

Assay [19] is described as follows: BSK_BE3C_SRB: Viability Assessment in the BioMAP Diversity Plus: BE3C Assay (AID 2283028). Conditions: primary human bronchial epithelial cells. The method in brief: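 Cytotoxicity read-out: SRB (0.1%) staining of TCA-fixed (10%) human lung bronchial epithelial cells, absorbance 560 nm, 24 h post-dosing. Curves fitted both directions relative to DMSO.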

Molecules are shown by their SMILES. Where “and” joins values, the source holds several entries; their conditions need not be identical. Equal values may be shown once. Records with an inconclusive call do not appear. More than one record can exist for a structure, and the calls need not agree. Calls of active or inactive are those of the source. The calls were made as follows, unless noted: active = hit-call score of the fitted dose curve at least 0.9, where 1 is the maximum; inactive = score below 0.9.

Sequence of human Retinoid X Receptor beta (RXRb), RXRB (gene 6257) (P28702 whole entry, looked up): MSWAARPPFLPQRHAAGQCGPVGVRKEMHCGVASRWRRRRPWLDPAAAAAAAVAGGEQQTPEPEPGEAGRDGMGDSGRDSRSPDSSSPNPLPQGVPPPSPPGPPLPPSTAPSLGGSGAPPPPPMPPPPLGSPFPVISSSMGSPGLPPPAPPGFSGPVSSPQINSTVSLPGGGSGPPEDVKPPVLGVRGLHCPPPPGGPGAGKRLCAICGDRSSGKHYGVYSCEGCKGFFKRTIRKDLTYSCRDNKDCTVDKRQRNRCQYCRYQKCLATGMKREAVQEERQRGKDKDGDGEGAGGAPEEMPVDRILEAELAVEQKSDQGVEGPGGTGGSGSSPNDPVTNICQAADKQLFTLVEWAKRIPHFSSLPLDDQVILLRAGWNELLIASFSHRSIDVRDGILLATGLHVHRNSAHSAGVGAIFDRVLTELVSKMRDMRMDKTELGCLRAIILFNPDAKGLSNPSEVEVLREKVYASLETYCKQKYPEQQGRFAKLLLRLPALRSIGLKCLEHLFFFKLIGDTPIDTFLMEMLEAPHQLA
Sequence of E-selectin (Homo sapiens) (P16581 whole entry, looked up): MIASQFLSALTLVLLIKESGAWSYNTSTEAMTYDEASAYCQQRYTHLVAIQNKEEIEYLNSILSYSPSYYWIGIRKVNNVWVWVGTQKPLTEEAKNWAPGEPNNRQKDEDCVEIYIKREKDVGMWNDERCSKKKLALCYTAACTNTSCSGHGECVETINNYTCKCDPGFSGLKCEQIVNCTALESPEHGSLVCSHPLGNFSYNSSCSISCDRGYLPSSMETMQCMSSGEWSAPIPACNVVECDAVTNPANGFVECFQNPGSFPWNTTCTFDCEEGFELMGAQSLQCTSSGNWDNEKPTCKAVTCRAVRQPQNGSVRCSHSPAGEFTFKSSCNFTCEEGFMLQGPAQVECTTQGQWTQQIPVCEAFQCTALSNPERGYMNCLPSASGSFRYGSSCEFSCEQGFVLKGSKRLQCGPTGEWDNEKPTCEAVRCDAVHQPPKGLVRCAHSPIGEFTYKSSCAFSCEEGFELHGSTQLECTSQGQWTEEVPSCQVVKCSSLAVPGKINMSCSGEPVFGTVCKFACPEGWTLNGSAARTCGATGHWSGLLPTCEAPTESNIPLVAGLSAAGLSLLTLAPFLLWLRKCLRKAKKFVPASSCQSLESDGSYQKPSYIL
Sequence of human Thyroid Receptor alpha (THRa1), THRA (gene 7067) (P10827 whole entry, looked up, the tested form may be a part): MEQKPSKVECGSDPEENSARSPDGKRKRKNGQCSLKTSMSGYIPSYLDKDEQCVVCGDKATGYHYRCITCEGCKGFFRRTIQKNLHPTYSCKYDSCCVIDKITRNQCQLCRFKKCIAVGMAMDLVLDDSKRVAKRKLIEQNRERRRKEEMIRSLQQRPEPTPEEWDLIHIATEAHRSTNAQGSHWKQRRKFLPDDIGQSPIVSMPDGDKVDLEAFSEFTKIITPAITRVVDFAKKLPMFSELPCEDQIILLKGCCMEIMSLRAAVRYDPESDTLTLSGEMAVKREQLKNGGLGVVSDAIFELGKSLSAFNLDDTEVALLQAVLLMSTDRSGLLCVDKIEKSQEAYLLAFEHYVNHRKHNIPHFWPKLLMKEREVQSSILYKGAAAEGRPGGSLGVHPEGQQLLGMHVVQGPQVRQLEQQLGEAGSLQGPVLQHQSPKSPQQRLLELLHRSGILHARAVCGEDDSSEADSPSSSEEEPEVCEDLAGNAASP
Sequence of human Vitamin D Receptor (VDR), VDR (gene 7421) (P11473 whole entry, looked up, the tested form may be a part): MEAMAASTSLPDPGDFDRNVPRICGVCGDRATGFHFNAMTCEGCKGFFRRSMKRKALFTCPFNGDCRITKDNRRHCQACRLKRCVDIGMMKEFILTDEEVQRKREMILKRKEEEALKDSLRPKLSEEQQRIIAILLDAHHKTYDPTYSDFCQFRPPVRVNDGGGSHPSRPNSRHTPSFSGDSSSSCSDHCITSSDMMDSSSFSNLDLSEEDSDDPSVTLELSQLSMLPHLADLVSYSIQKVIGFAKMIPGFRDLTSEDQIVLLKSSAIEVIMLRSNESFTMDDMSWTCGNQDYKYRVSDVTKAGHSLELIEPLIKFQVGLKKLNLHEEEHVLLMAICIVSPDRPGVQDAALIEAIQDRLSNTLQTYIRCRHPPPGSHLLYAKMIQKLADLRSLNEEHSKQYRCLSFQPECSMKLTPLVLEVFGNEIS

With `NS(=O)(=O)C(F)(F)C(F)(F)C(F)(F)C(F)(F)C(F)(F)C(F)(F)C(F)(F)C(F)(F)F`, the call in assay [1], in assay [2], in [3], in [4], in [6] and in [16] was inactive. Further, the half-maximal activity concentration (AC50) (in general, the concentration at which the activity in the assay is half-maximal) in assay [5] is 32.5 µM (active) and 56.3 µM (active) and 49.4 µM (active); in assay [6], 43.9 µM (active) and 42.4 µM (active); in [7], 34.4 µM (active) and 47.7 µM (active) and 48.9 µM (active); in assay [8], 24.8 µM (active) and 37.8 µM (active) and 11.1 µM (active); in assay [9], 27.1 µM (active) and 42.6 µM (active) and 44.3 µM (active); in assay [10] it was 33.3 µM (active) and 51.2 µM (active) and 47.8 µM (active). For the same compound, the AC50 was 30.8 µM (active) and 44.1 µM (active) and 43.6 µM (active) in [11]; 13.4 µM (active) and 7.12 µM (active) and 7.29 µM (active) in assay [12]; 37.5 µM (active) in [13]; 27.6 µM (active) and 43.9 µM (active) and 45.9 µM (active) in [14]; 26.8 µM (active) and 44.2 µM (active) and 47.6 µM (active) in assay [15]; 10.9 µM (active) and 16.4 µM (active) in assay [16]. For the same compound, in assay [17], the AC50 was 29.3 µM (active) and 43.7 µM (active) and 45.6 µM (active).

As to `CO/C=C(/C(=O)OC)c1ccccc1COc1cccc(C(F)(F)F)n1`, the result in assay [2], in assay [4], in assay [6], in [8], in assay [10] and in [18] was inactive. In addition, the result in [12], in assay [13], in [14], in assay [16] and in assay [17] was inactive. Moreover, the AC50 in assay [3] is 13.2 µM (active); in assay [5], 7.64 µM (active); in assay [7], 7.3 µM (active); in assay [9], 9.84 µM (active); in assay [11] it was 20 µM (active); in assay [15] it was 7.84 µM (active).

Turning to `CC(C)C(=O)OCC(C)(C)C(OC(=O)C(C)C)C(C)C` (configuration not stated), the call in [1], in [3], in assay [5], in [6], in [7] and in assay [8] was inactive. Also, the result in assay [9], in assay [10], in assay [11], in [12], in assay [13] and in assay [14] was inactive. Moreover, the result in assay [15], in assay [19], in [16] and in assay [17] was inactive.
